MCF10A rerep: induces DNA re-replication in MCF 10a normal breast cells | 350,000 tested, 2.9% active | MCF 10A DNA re-replication, Hoechst nuclear intensity, 48 h | Potency, µM (doses to about 46.1 µM), for inactives: at the highest dose activity, positive = re-replication, usual class: activators | AID 624296; further: % of control where 0% means no effect; nearly all actives have a fitted effect of over 50% in size
HT1080 IDH1KD tx: HT-1080 IDH1 knockdown cell toxicity (counter line) | 360,000 tested, 2% active | Potency, µM (titrated, usually from 46.1 µM), without a hit: at the highest dose activity, negative = toxicity, most hits filed as cytotoxic | HT-1080 IDH1 knockdown viability, ATP luminescence, 48 h;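 further: 0% = DMSO wells and -100% = cell-free medium wells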
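Assay cells: HT-1080 with IDH1 knockdown, 750 per well, RPMI/5% FBS. Exposure: 48 h at 37 °C following 2 h pre-incubation. Read: CellTiter-Glo luminescence; fitted concentration-response, curve class assigned.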
HT1080-NT tox: kills 2HG-producing HT-1080-NT fibrosarcoma cells; AID 686970; Potency, µM (top dose mostly 46.1 µM), inactives show at the top dose activity, negative = less viability, usual class: cytotoxic; 360,000 tested, 1.6% active; HT-1080-NT fibrosarcoma viability, CellTiter-Glo ATP luminescence, 48 h;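 further: NT is the 2HG producing partner of a matched IDH1 knockdown line; 0% = DMSO-treated cells and -100% = media-only wells without cells; nearly all actives have a fitted effect of over 55% in size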
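A 48-hour cytotoxicity screen used HT-1080-NT cells plated 2 hours before compound delivery. ATP-based CellTiter-Glo luminescence measured viability, normalized to DMSO and no-cell controls.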
KB-V1 cytotox: kills drug-selected multidrug resistant KB-V1 cells | KB-V1 MDR cells viability, CellTiter-Glo, 72 h | Potency, µM (highest dose often 46.1 µM), hits mostly cytotoxic | 400,000 tested, 3.4% active | AID 1347076; further: on the % scale 0 is the no-effect control and ±100 the full control effect; nearly all actives have a fitted effect of over 60% in size
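KB-V1 cells (P-gp-expressing MDR subline of KB-3-1) in phenol-red-free DMEM with 10% FBS were exposed to library compounds over a concentration series for 72 h at 37 degrees C. Viability read by CellTiter-Glo luminescence; concentration-effect curves fitted after normalization.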
KB-3-1 tox: kills parental KB-3-1 adenocarcinoma cells | KB-3-1 viability, CellTiter-Glo ATP luminescence, 72 h | AID 1347075 | Potency, µM (doses to about 46.1 µM), hits mostly cytotoxic | 400,000 tested, 1.4% active; further: on the % scale 0 is the no-effect control and ±100 the full control effect; nearly all actives have a fitted effect of over 60% in size
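Cytotoxicity measured as CellTiter-Glo luminescence after 72 h at 37 C. Compound titrations were pinned onto drug-naive KB-3-1 parental adenocarcinoma cells grown in DMEM with 10% FBS, and normalized data fitted to concentration-response curves.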
SW480 rerep: induces DNA re-replication in SW480 colon adenocarcinoma cells. AID 624297. 340,000 tested, 1.8% active. Potency, µM (top dose mostly 46.1 µM), without a hit: at the highest dose re-replication activation, actives largely listed as activators. SW480 DNA re-replication, Hoechst DNA content imaging, 48 h; further: % of control where 0% means no effect; nearly all actives have a fitted effect of over 55% in size
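Cells (250 per well) received 23 nL compound or DMSO by pin tool and were kept 48 hr at 37 C, 5% CO2. Nuclei were then stained with Hoechst for 40 min and scanned for DNA content.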
* hit, by the source's call; i = inactive; ? = inconclusive; . = not tested or not shown; [ ] = another dose, or the depositor's remark. An excerpt weighted towards active compounds, which were near 7.9% of everything screened. The call rests on the fitted dose curve; in most records, active means well fitted curve in the direction sought with a large enough effect; inconclusive means small, poorly fitted or top-dose-only effect, or another doubt; inactive means no such curve, though single readings can be large; an effect the other way counts as inactive or inconclusive. Potency means the concentration at half of the fitted maximal effect.

SMILES | MCF10A rerep | HT1080 IDH1KD tx | HT1080-NT tox | KB-V1 cytotox | KB-3-1 tox | SW480 rerep
CN1CCN(C(=O)c2cc3nc(-c4ccccc4)cc(C(F)(F)F)n3n2)CC1 | -1% | -1% | -2% | i | i | 0%
O=C(NCCN1C(=O)S/C(=C\c2ccc(OC(F)F)cc2)C1=O)c1cnccn1 | 5.8µM* | ? | ? | 8.2µM* | 5.8µM* | 5.8µM*
CCOc1ccc(CC(=O)Nc2ccc(NC(=O)c3ccco3)cc2)cc1OCC | 9% | 12µM* | -24% | ? | i | 3%
O=C(Cc1ccccc1)NNC(=O)Nc1ccc(Cl)c(Cl)c1 | ? | 15µM* | -15% | i | i | -11%
COc1ccc(C)cc1NC(=O)Cn1c(=O)ccc2cc(S(=O)(=O)N3CCCC3)ccc21 | . | . | . | i | i | .
Clc1ccc2oc(-c3ccccc3)cc(=NCCCN3CCOCC3)c2c1 | 8% | ? | ? | 21µM* | ? | 5%
COc1ccccc1/C=C/c1nc(S(=O)(=O)c2ccccc2)c(N2CCC(C(N)=O)CC2)o1 | ? | -7% | 2% | i | i | 18µM*
O=C1[C@@H]2Cc3c([nH]c4ccccc34)C(c3cccc(Br)c3)N2C(=O)CN1C1CCN(Cc2ccccc2)CC1 (stereo partly specified) | ? | 23µM* | ? | i | ? | ?
Nc1cccc(CCc2nc3cc4ccccc4cc3[nH]2)c1 | 7.3µM* | 10µM* | ? | 5.8µM* | 5.2µM* | 3.7µM*
COc1cccc(-c2noc(CCCC(=O)NC3CCCC3)n2)c1 | -1% | -14% | -2% | i | i | 21µM*
CCCNC(=S)N1CCC(C(=O)c2ccc(Cl)cc2)CC1 | 0% | -14% | 0% | i | i | 7.3µM*
N#CC1=C(N)NC(SCc2ccccc2)=C(C#N)C12CCCCC2 | 8.2µM* | 7.1µM* | 7.9µM* | ? | 23µM* | ?
COCc1c(C(=O)N2CCN(Cc3ccc4c(c3)OCO4)CC2)oc2ccccc12 | 4% | -1% | -2%[9.24 µM] | i | ? | ?
CCOc1ccc(NC(=O)c2cccnc2Cl)c([N+](=O)[O-])c1 | 8% | 4% | 8% | ? | i | 23µM*
Cc1ccnn1CCSCC(=O)O | 21µM* | 15% | -2% | i | i | 0%
CCOC(=O)[C@]12CCC=C1N(Cc1ccco1)C(=O)[C@H](CC(=O)NCc1ccc(C)o1)C2 | . | 18% | 23% | i | i | .
O=C(Cc1ccccc1)Nc1scc(-c2ccccc2)c1C(=O)N1CCOCC1 | 16% | 0% | -5% | ? | i | -2%[9.22 µM]
O=[N+]([O-])c1ccc(Cl)c(S(=O)(=O)Nc2cccc(-c3ccc(N4CCOCC4)nn3)c2)c1 | ? | 15% | 1% | i | i | -1%
O=C(Nc1nnc(SCc2ccc(F)cc2)s1)C1CC(=O)N(Cc2ccccc2)C1 (stereo unspecified) | ? | 22% | 4% | 21µM* | i | 29%
O=C(Oc1c(CN2CCOCC2)cc(Cl)c2cccnc12)c1ccccc1F | 18µM* | ? | ? | ? | 18µM* | 6.5µM*
Cc1cc(C)n(-c2nc3ccccc3nc2N2CCCCCC2)n1 | 14% | 11% | 7% | i | i | 4%
O=[N+]([O-])c1ccc(-c2ccc(/C=N/Nc3nc(N4CCCC4)nc(N4CCCC4)n3)o2)cc1 | ? | 7% | 2% | i | i | ?
COC(=O)C1=CN(c2ccc(OC)cc2)C=C(C(=O)OC)C1c1ccc(C)c([N+](=O)[O-])c1 | 0% | -4% | -8% | 3.3µM* | ? | 4%
CN1CCN(C(=O)CNC(=O)c2cccs2)CC1 | -1% | 23% | 11% | i | i | 0%
Cc1ccccc1NC1=C(Cl)C(=O)N(C2CCCCC2)C1=O | ? | -5% | 0% | ? | i | 5%
SMILES | MCF10A rerep | HT1080 IDH1KD tx | HT1080-NT tox | KB-V1 cytotox | KB-3-1 tox | SW480 rerep
CCCc1[nH]nc2c1C1(CCOC1C)C(C#N)=C(N)O2 (stereo unspecified) | 0% | 8% | 17% | i | i | -8%
CC1=NN(C(=O)c2ccc(Cn3nc(C)c([N+](=O)[O-])c3C)cc2)C(O)(C(F)(F)F)C1 (stereo unspecified) | ? | 1.8µM* | 4.5µM* | 9.2µM* | i | 16%
CS(=O)(=O)Nc1nc2n(n1)C(c1ccccc1)CC(c1ccccc1)N2 (stereo unspecified) | -4% | 11% | 24% | i | i | -7%
CC(C)Cn1c(SCC(=O)N2CC(=O)Nc3ccccc32)nc2ccccc21 | 19% | 2% | 10% | 10µM* | i | ?
COc1ccc(C(O)c2nccc3cc(OC)c(OC)cc23)cc1OC (stereo unspecified) | 4% | -14% | -13% | 8.2µM* | ? | -3%
COc1ccc(/C=C/C(=O)NC(=S)NNC(=O)c2cccs2)cc1 | 10µM* | ? | ? | ? | ? | 23µM*
O=C(N/C(=C/c1ccco1)C(=O)N1CCCCCC1)c1cccs1 | -5% | ? | -7% | 21µM* | i | -10%
NC(=O)COc1ccccc1/C=C1/SC(=O)N(CC(=O)N2CCc3ccccc3C2)C1=O | 7% | -16% | 0% | 15µM* | i | -1%
CC(C)c1nnc(NC(=O)c2nc(S(=O)(=O)Cc3ccc(F)cc3)ncc2Cl)s1 | 0.73µM* | 23µM* | 26µM* | i | ? | 1.3µM*
CS(=O)(=O)N(Cc1ccccc1)c1ccc(C(=O)Nc2cccnc2)cc1 | -50% | 0% | -50% | i | i | -1%
CCn1nc(C)c(CNC(=O)c2cc(COc3ccc(F)cc3Cl)on2)c1C | 12% | -2% | 9.2µM* | ? | ? | 0%
O=C(NNc1ccccc1)C(CCO)C(=O)NNc1ccccc1 | 12µM* | 6.5µM* | 7.3µM* | i | i | ?
O=C(Nc1cccnc1)c1cc(-c2ccccc2)on1 | 13% | -16% | -3% | i | i | 8%
COc1ccc(CCNC(=O)c2ccc3c(c2)N(Cc2ccccc2)CCS3)cc1OC | ? | -13% | -9% | i | i | ?
COc1ccc(NC(=O)C2(C)Cc3c(-c4ccc5c(c4)OCO5)ccnc3O2)cn1 (stereo unspecified) | . | 2.9µM* | ? | 12µM* | 5.8µM* | .
CCS(=O)(=O)N1CCN=C1SCc1ccccc1 | -5% | -1% | 1% | i | i | -9%
O=C(COc1ncnc2sccc12)Nc1ccc2c(c1)OCCO2 | 2% | -1% | -8% | i | i | -26%

Screening results: PubChem, National Center for Advancing Translational Sciences (NCATS)
